According to PMC4336329 (PLoS ONE, 2015):
The whole screen tested about 310,000 compounds, of which about 14,000 (4.5%) showed an effect of 50% or more. Effects have a minus sign here. The sample holds strong results, similar compounds and a random draw of the others, so the mix is not that of the screen.

Target: human ether-à-go-go-related gene (hERG) potassium channel (human, UniProt Q12809)
Assay: primary screen, population patch clamp on CHO cells stably expressing hERG; higher = less effect of the substance
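Note: peak tail current of the secondary pulse compared with the same well before compound.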

Chain of human ether-à-go-go-related gene (hERG) potassium channel (Q12809 whole entry, looked up): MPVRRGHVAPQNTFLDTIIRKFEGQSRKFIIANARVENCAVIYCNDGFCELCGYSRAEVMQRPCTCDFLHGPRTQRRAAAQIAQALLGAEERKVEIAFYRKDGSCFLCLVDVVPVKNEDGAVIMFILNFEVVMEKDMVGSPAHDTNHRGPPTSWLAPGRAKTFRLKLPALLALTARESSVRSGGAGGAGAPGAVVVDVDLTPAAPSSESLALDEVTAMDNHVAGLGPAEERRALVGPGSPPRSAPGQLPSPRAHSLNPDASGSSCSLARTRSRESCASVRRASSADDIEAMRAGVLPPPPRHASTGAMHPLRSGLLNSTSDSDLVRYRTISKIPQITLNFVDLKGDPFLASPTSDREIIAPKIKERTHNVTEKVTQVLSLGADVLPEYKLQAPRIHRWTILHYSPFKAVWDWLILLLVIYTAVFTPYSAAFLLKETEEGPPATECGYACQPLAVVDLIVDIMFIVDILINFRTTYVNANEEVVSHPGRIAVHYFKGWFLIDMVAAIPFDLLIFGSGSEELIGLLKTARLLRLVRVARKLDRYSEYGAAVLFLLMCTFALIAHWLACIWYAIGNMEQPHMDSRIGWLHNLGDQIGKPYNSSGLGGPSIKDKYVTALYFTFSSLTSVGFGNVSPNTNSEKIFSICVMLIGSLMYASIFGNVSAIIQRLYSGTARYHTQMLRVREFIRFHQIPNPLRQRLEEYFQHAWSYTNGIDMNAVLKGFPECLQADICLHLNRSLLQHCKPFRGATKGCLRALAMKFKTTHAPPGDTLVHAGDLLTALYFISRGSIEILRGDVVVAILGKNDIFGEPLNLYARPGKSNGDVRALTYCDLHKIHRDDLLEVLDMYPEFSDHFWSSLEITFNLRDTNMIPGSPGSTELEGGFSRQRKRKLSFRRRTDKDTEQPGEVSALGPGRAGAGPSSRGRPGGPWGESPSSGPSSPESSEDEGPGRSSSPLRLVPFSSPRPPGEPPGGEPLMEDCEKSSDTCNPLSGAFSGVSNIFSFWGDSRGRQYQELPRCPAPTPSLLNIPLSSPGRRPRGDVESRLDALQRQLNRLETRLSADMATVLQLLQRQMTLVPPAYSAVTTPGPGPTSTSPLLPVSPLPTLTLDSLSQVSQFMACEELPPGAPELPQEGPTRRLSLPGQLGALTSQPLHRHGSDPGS

SMILES | hERG current change (%, negative = inhibition) at 10uM [%]
Cc1[nH]c(=O)[nH]c(=O)c1S(=O)(=O)N1CCOCC1 | 3.26
O=c1[nH]c(C2CCN(S(=O)(=O)c3ccccc3)CC2)nc2c1nnn2Cc1c(F)cccc1Cl | -2.84
C/C(=N/NC(=O)CN1CCN(Cc2ccccc2Cl)CC1)c1ccncc1 | -65.4
Cl.O=C(O)CCCCCNc1nc(-c2ccccc2)nc2ccccc12 | 3.35
CC1(C)CC(=O)c2cc(C(=O)N3CCCC(C)(C)C3)c(=O)n(-c3ccccc3)c2C1 | 11.5
CCN1CCN(C(CNS(=O)(=O)c2ccccc2)c2cccnc2)CC1 (stereo not drawn) | -39.2
O=C1CC(c2ccc(F)cc2)CC(O)=C1C=NCCN1CCN(C(=O)Nc2ccccc2)CC1 (stereo not drawn) | -67.8
COc1cc(C(=O)Nc2ccc3c(c2)Cc2ccccc2-3)cc(OC)c1OC | 0.538
O=C(N/C(=C/c1ccc(Cl)cc1)c1nc2ccccc2[nH]1)c1ccco1 | 9.34
Cl.O=C(CN1CCOCC1)NCc1ccc(F)cc1 | 21.6
CCCCCCn1c(SCCOC)nc2c1c(=O)[nH]c(=O)n2C | -59.8
Cc1ccc(N(C)C(=O)n2cnc3ccccc32)cc1 | -1.52
COc1ccc2c(c1)c(=O)c(C(=O)c1ccc(Cl)cc1)cn2CC(=O)Nc1ccc(F)cc1 | 12.4
CN(Cc1ccccc1)C(=O)CCS(=O)(=O)c1cc2c(cc1Cl)NC(=O)CO2 | -38.9
CN1CCC(=NNC(=O)c2cc(-c3ccc(Cl)cc3)n[nH]2)CC1 | -16.4
O=C1c2ccccc2C(Nc2ccc3c(c2)OCCO3)N1Cc1ccccc1 (stereo not drawn) | -18.2
O=C(Nc1ccccc1)OCC1CCCN2CCCCC12 (stereo not drawn) | -39.4
O=C(O)C1CCCN(S(=O)(=O)c2cccs2)C1 (stereo not drawn) | 4.67
NC(=O)COC(=O)c1c2c(nc3ccccc13)CCCC2 | -53.3
NC(=S)N/N=C/c1ccc(C(F)(F)F)cc1 | 11
COc1cccc(C(=O)N(C)CC(=O)Nc2ccc(F)c(F)c2F)c1 | 11.4
O=C(NS(=O)(=O)Nc1ccc(Cl)cc1)c1c[nH]c2ccccc12 | 23.2
O=C(NC(=S)Nc1ccccc1C(=O)O)c1cncc(Br)c1 | 23
Cc1cccc(-n2nc([N+](=O)[O-])c(=NC3CCN(Cc4ccccc4)CC3)n2O)c1 | -66.8
